# Measured values taken from publication PMC5540273 (PLoS ONE, 2017).
# What was measured:
# Conditions in all cases: concentration: 1 μM, replicates: in singlicate; n = 1
# PIK4CB = test system: T1, PIK4CB
# T1 construct: gene PI4KB
# PIKFYVE = test system: PIKFYVE
# PIM1 = test system: PIM1
# PIM2 = test system: PIM2
# PIM3 = test system: PIM3
# PIP5K1A = test system: PIP5K1A
# PIP5K1C = test system: PIP5K1C
# PIP5K2B = test system: PIP5K2B
# PIP5K2C = test system: T2, PIP5K2C
# T2 construct: gene PIP4K2C
# PKAC-alpha = test system: T3, PKAC-alpha
# T3 construct: gene PRKACA
# 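Also: KINOMEscan kinase panel screen.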
Compound,%Inh (PIK4CB) [%],%Inh (PIKFYVE) [%],%Inh (PIM1) [%],%Inh (PIM2) [%],%Inh (PIM3) [%],%Inh (PIP5K1A) [%],%Inh (PIP5K1C) [%],%Inh (PIP5K2B) [%],%Inh (PIP5K2C) [%],%Inh (PKAC-alpha) [%]
O=C(Nc1n[nH]c2nc(-c3cccs3)c(Br)cc12)C1CCCC1 [SB-743341],33,9,0,0,0,0,23,3,0,0
COc1ccc(-c2coc3ccc(-c4nnc(C)o4)cc23)cc1,0,0,10,21,15,13,14,9,10,3
Cc1ccc(NC(=O)Nc2ccc(Cl)cc2)cc1-c1ccc(C(=O)Nc2ccncc2)cc1 [GSK1398472],5,0,9,0,0,11,41,12,2,7
c1ccc(-c2ccnc3[nH]ccc23)cc1 [SB-693578],4,11,0,0,0,40,28,4,18,0
COC(=O)c1cccc(NC(=O)NC2CCN(c3ccnc(Nc4ccc(OC)cc4)n3)C2)c1 (stereo not shown) [GSK1379746],21,41,0,0,0,17,10,19,48,0
Cc1cccc2c(-c3ccncn3)c(-c3ccc(F)cc3)nn12 [GW515532],0,22,20,0,0,4,31,0,0,7
Nc1ncnc2occ(-c3ccc4c(c3)CCN4C(=O)Cc3cc(F)ccc3F)c12 [GSK2645446],0,0,0,0,0,0,52,0,16,0
O=C(Nc1n[nH]c2nc(-c3ccco3)c(Br)cc12)C1CCN(Cc2ccccc2)C1.O=C(O)[C@H](O)[C@@H](O)C(=O)O (stereo not shown) [SB-742034],14,7,9,5,28,0,0,0,0,10
COc1cccc(CNC(=O)NC2CCN(c3ccnc(Nc4ccc(F)cc4)n3)C2)c1 (stereo not shown) [GSK1379723],11,9,15,0,0,0,11,8,26,0
COc1cccc(C2=C(Nc3cc(Cl)c(O)c(Cl)c3)C(=O)NC2=O)c1 [SB-390767],21,0,0,0,0,0,66,15,15,0
CC(=O)c1cccc(NC(=O)NC2CCN(c3ccnc(Nc4ccc(F)cc4)n3)C2)c1 (stereo not shown) [GSK1379710],31,25,18,0,4,36,50,8,22,0
CCn1c(-c2c(N)noc2C)nc2cnccc21 [SB-737856],0,0,0,0,0,0,0,19,6,0
Cc1ccc(NC(=O)Nc2ccccc2F)cc1-c1ccc(C(=O)Nc2ccncc2)cc1 [GSK1398477],0,0,6,0,0,0,0,0,0,46
COc1cccc(NC(=O)Nc2ccc(C)c(-c3ccc(C(=O)Nc4ccncc4)cc3)c2)c1 [GSK1398474],0,0,15,0,22,0,0,0,0,17
Cl.Cl.Cl.N#Cc1ccc(CCNc2nccc(-c3cccc(CN4CCNCC4)c3)n2)cc1 [GSK2137462],26,0,20,0,13,0,0,0,11,13
CNc1cc(-c2ccc3c(N)n[nH]c3c2)nc(N)n1 [GSK2224810],11,0,15,0,0,18,45,5,27,8
COc1ccc(CSc2nnc(-c3ccc4ncsc4c3)o2)cc1C(F)(F)F,0,0,1,0,10,0,11,17,11,0

Compound,%Inh (PIK4CB) [%],%Inh (PIKFYVE) [%],%Inh (PIM1) [%],%Inh (PIM2) [%],%Inh (PIM3) [%],%Inh (PIP5K1A) [%],%Inh (PIP5K1C) [%],%Inh (PIP5K2B) [%],%Inh (PIP5K2C) [%],%Inh (PKAC-alpha) [%]
COc1ccc(Nc2nccc(NCCNC(=O)Nc3cc(C)ccc3C)n2)cc1 [GSK1379899],0,0,0,0,0,0,18,6,39,0
Cc1ccc(NC(=O)Nc2ccccc2)cc1-c1ccc(C(=O)Nc2ccncc2)cc1 [GSK1398471],0,0,9,0,4,0,0,6,0,29
CS(=O)(=O)CCNCc1nc(-c2ccc3ncnc(Nc4ccc(OCc5ccccc5)c(Cl)c4)c3c2)cs1.Cl [GW582764],0,25,14,0,0,47,52,10,56,0
Cc1c(Cn2c3ccccc3n3c(=O)cc(N4CCOCC4)nc23)cccc1C(F)(F)F [GSK2306394],90.3,0,6,0,0,0,8,20,0,0
CC(=O)c1c(C)c2cnc(Nc3ccc(N4CCNCC4)cn3)nc2n(C2CCCC2)c1=O,0,39,0,0,0,0,0,0,14,0
COc1ccc(CSc2nnc(-c3ccc4c(c3)CCO4)o2)cc1,0,0,0,0,0,11,23,9,14,0
CC[C@@H]1CO[C@H](C(=O)Nc2ccccc2)CN1c1cc(-c2ccc3c(N)n[nH]c3c2)nc(NC)n1 [GSK2376236],33,0,14,0,3,0,39,3,3,74
CNc1nc(-c2ccc3c(N)n[nH]c3c2)cc(N2C[C@@H](C(=O)NC3CCCCC3)OC[C@H]2C)n1 [GSK2375584],0,0,11,0,0,34,54,21,27,5
Cc1ccc(NC(=O)c2ccc(Cl)cc2)cc1-c1ccc(C(=O)Nc2ccncc2)cc1 [GSK1398467],0,0,0,0,0,0,45,0,33,0
CNc1nc(-c2ccc3c(N)n[nH]c3c2)cc(N2C[C@@H](C(=O)Nc3ccccc3)CC[C@H]2C)n1 [GSK2298859],0,0,0,0,0,0,50,0,3,57
COc1ccc(CSc2nnc(-c3ccc4nccn4c3)o2)cc1C(F)(F)F,0,0,6,9,0,2,0,43,0,10
CC(C)c1ccc(O)cc1Nc1ccnc2ccc(C(F)(F)F)cc12 [GW482059],45,1,19,0,0,0,0,7,0,0
CC(=O)c1c(C)c2cnc(Nc3ccn(C)n3)nc2n(C2CCCC2)c1=O,0,9,0,0,0,0,1,0,91.9,0
COC(=O)C(NC(=O)NC1CCN(c2ccnc(Nc3ccc(F)cc3)n2)C1)c1ccccc1 (stereo not shown) [GSK1379712],16,28,0,0,0,9,41,17,29,0
O=C1NC(=O)C(c2ccc(Cl)cc2)=C1Nc1ccc(O)cc1 [SB-340867],13,9,0,3,0,0,40,0,0,0
Cn1cncc1C(=O)NC1CCN(c2ccnc(Nc3ccc(F)cc3)n2)C1 (stereo not shown) [GSK1379717],26,0,15,0,0,0,32,0,20,0
CCn1c(-c2ccccc2)nc2cnccc21 [SB-733416],0,40,0,0,0,5,21,0,13,0
